A short description of experiment [1]: Nuclear factor erythroid 2-related factor 2/antioxidant responsive element (Nrf2/ARE) small molecule agonists: qHTS cell viability counter screen in human keratinocytes (AID 1919968; active = well fitted curve in the direction sought with a large enough effect in the repeat runs; an effect the other way counts as inactive or inconclusive; note: nearly all actives have a fitted effect of over 55% in size). In outline:
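KeratinoSens HaCaT cells, 1,500/well, preincubated 5 h, then exposed to compounds in DMSO for 23 h at 37 C/5% CO2. Viability read as CellTiter-Fluor fluorescence after 1 h, in the same wells as the ARE-luciferase read.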
On the technique in general: In qHTS, concentration-response curves come from the screen itself.

A short description of experiment [2]: Nuclear factor erythroid 2-related factor 2/antioxidant responsive element (Nrf2/ARE) small molecule agonists: luciferase reporter gene qHTS assay in human keratinocytes (AID 1919969). Note: nearly all actives have a fitted effect of over 35% in size.
The target in experiment [3] is Gonadotropin-releasing hormone receptor (Homo sapiens) (UniProt P30968). Kind of experiment: Human gonadotropin-releasing hormone receptor (GnRHR) small molecule agonists, calcium flux assay in GnRHR-HEK293 cells (AID 1920063). Note: nearly all actives have a fitted effect of over 35% in size. In outline:
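HEK293 cells stably expressing human GnRHR were dye-loaded for 1 h at 37 C. Compound was added in agonist mode and fluorescence (Ex/Em 480/540) recorded kinetically for 3 min. Fifteen concentrations, triplicates.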
(Calcium assays in cells follow changes in intracellular calcium, usually with a dye or a luminescent sensor.)

The target of experiment [4] is KiSS-1 receptor (Homo sapiens) (UniProt Q969F8). Kind of experiment: Human kisspeptin (KISS1R) small molecule agonists, calcium flux assay in KISS1R-HEK293 cells (AID 1920064; active = well fitted curve in the direction sought with a large enough effect in the repeat runs; an effect the other way counts as inactive or inconclusive). In outline: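 HEK293 cells stably expressing human KISS1R were loaded with calcium dye for 1 h at 37 C, then given compound; fluorescence (Ex/Em 480/540) was read kinetically for 3 min. Fifteen concentrations, triplicate.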

The nature of experiment [5]: G protein-coupled receptor (GPCR) small molecule agonists, calcium flux assay: HEK293 wild type cell line counter screen (AID 1920065). In outline: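 Wild-type HEK293 cells plated 18 h, loaded with calcium dye 1 h at 37 C, then compounds added in agonist mode (ATP as positive control). Kinetic fluorescence Ex/Em 480/540 recorded 3 min at 1 sec intervals; 15 concentrations, triplicate.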

The nature of experiment [6]: p53 small molecule agonists, cell-based qHTS assay with human liver microsomes (AID 1963577).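 Note: p53 response element beta-lactamase reporter cells with liver microsomes plus NADPH.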 Put shortly:
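In this qHTS, p53 response-element beta-lactamase cells receive test compound together with a microsome/NADPH activating system (0.5 mg/mL final each) and are incubated 16 h at 37 C before LiveBLAzer fluorescence detection.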

Experiment [7] is described as follows: p53 small molecule agonists, cell-based qHTS assay with rat liver microsomes (AID 1963578). In outline: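 Agonist mode in p53RE-bla reporter cells, with compounds co-incubated 16 h at 37 C alongside 0.5 mg/mL rat liver microsomes and 0.5 mg/mL NADPH (final), followed by a 2 h LiveBLAzer detection step.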
Experiment [8] can be described thus: p53 small molecule agonists, cell-based qHTS assay with human liver microsomes: qHTS cell viability counter screen (AID 1963579). Note: nearly all actives have a fitted effect of over 45% in size. Put shortly:
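Metabolically activated exposure: compounds, human liver microsomes and NADPH (0.5 mg/mL final apiece) were added to p53RE-bla cells seeded 5 h earlier, left 16 h at 37 C, and then assessed for viability by CellTiter-Glo luminescence.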

Experiment [9] in a line: p53 small molecule agonists, cell-based qHTS assay with rat liver microsomes: qHTS cell viability counter screen (AID 1963580). Note: nearly all actives have a fitted effect of over 45% in size. In outline:
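HCT-116 p53RE-bla, 4,000 cells/well, 5 h pre-incubation; cpd + rat liver microsomes 0.5 mg/mL + NADPH 0.5 mg/mL (final); 16 h, 37 C; CellTiter-Glo, 30 min RT; luminescence.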

A short description of experiment [10]: p53 small molecule agonists, cell-based qHTS assay: qHTS cell viability counter screen (AID 1963581). Note: nearly all actives have a fitted effect of over 45% in size. In outline:
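p53RE-bla HCT-116 cells, compounds added 5 h after plating and incubated 16 h at 37 C. Cytotoxicity measured in the same wells as intracellular ATP by CellTiter-Glo luminescence after 30 min at room temperature.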

Experiment [11] is described as follows: p53 small molecule agonists, cell-based qHTS assay (AID 1963582; active = well fitted activation curve with a large enough effect in the signal ratio in the repeat runs, not every such curve was filed as active; the % refers to the signal ratio). In outline: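 p53RE-bla reporter cells, compounds added in DMSO after 5 h plating, incubated 16 h at 37 C. Beta-lactamase read via 2 h room-temperature LiveBLAzer B/G FRET substrate, fluorescence intensity.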
The target in experiment [12] is 5-hydroxytryptamine receptor 2A (Homo sapiens) (UniProt P28223). Kind of experiment: 5-hydroxytryptamine receptor 2A (HTR2A) small molecule antagonists, cell-based qHTS assay (AID 1963586). Note: nearly all actives have a fitted effect of over 45% in size. In outline: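 Antagonist-mode intracellular calcium assay: DOI (4 nM) added after 5 min compound pre-incubation at room temperature to dye-loaded HTR2A-CHO cells. Fluorescence followed for 3 min, sampled every second.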

For experiment [13] the target is unchanged. Kind of experiment: 5-hydroxytryptamine receptor 2A (HTR2A) small molecule agonists, cell-based qHTS assay (AID 1963587). Note: nearly all actives have a fitted effect of over 30% in size. Put shortly:
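Kinetic calcium-flux fluorescence (2 min, 1 sec intervals) after compound addition in agonist mode. HTR2A-CHO cells were cultured 18 h, then dye-loaded 1 h at 37 C.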

Experiment [14] addresses Muscarinic acetylcholine receptor M1 (Homo sapiens) (UniProt P11229). Description: Cholinergic receptor muscarinic 1 (CHRM1) small molecule antagonists, cell-based qHTS assay (AID 1963588). Note: nearly all actives have a fitted effect of over 40% in size. Note: potency is the fitted concentration of half-maximal effect. Put shortly:
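CHRM1-CHO calcium-flux assay, antagonist mode. Cells were seeded 18 h, dye-loaded 1 h at 37 C and given compound for 5 min at RT, then acetylcholine was added at 50nM. FDSS fluorescence was read 3 min; 15 concentrations, three runs.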

The target is the same in experiment [15]. Kind of experiment: Cholinergic receptor muscarinic 1 (CHRM1) small molecule agonists, cell-based qHTS assay (AID 1963589). Note: nearly all actives have a fitted effect of over 35% in size. Put shortly: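 CHO cells stably expressing human CHRM1 were loaded with calcium dye for 1 h at 37 C, then compound was added in agonist mode. Intracellular calcium fluorescence was followed kinetically at 1 s intervals. Fifteen concentrations were tested in three independent runs.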

Experiment [16] is described as follows: cAMP Responsive Elements (CRE) small molecule agonists, cell-based qHTS assay (AID 1963590). Put shortly: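 CRE-bla HEK 293T cells, 2,000/well in DMEM with 10% dialyzed FBS and 25 mM HEPES, pre-incubated 18 h at 37 C, then exposed to compound 3 h at 37 C. Beta-lactamase reporter read with LiveBLAzer B/G FRET substrate after 2 h at room temperature.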
Experiment [17] can be described thus: cAMP Responsive Elements (CRE) small molecule antagonists, cell-based qHTS assay (AID 1963591; active = well fitted inhibition curve with a large enough effect in the signal ratio in the repeat runs, not every such curve was filed as active; the % refers to the signal ratio). Put shortly:
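CRE-bla HEK293T cells plated 18 h, then given compound plus NKH477 at 0.25 uM final for 3 h at 37C. Beta-lactamase reporter read with LiveBLAzer B/G FRET substrate after 2 h at room temperature.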

For experiment [18], the target named is Beta-2 adrenergic receptor (Homo sapiens) (UniProt P07550). Kind of experiment: Adrenergic beta2 receptor (ADRB2) small molecule antagonists, cell-based qHTS assay (AID 1963592). Note: series mostly up to about 92 µM; nearly all actives have a fitted effect of over 50% in size. Put shortly:
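Cells (CHO, stable ADRB2 overexpression) incubated 18-20hr at 37C; compounds added from DMSO; agonist mix (1nM isoproterenol, 100uM IBMX, 25uM Ro-20-1724) added; 0.5hr RT; d2-cAMP and anti-cAMP-cryptate added; 1hr RT; 665/615 nm read.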

For experiment [19] the target is unchanged. Kind of experiment: Adrenergic beta2 receptor (ADRB2) small molecule agonists, cell-based qHTS assay (AID 1963593).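 Note: CHO cells stably overexpressing human ADRB2.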 Put shortly:
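CHO cells stably over-expressing ADRB2 were plated overnight at 37C, then dosed with compounds plus a stimulation mix containing 100uM IBMX and 25uM Ro-20-1724 for 0.5hr at room temperature. cAMP was measured by HTRF competition, 1hr.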

Experiment [20] concerns the target D(2) dopamine receptor (Homo sapiens) (UniProt P14416). Kind of experiment: Dopamine D2 receptor (DRD2) small molecule agonists, cell-based qHTS assay (AID 1963594). Note: nearly all actives have a fitted effect of over 35% in size. Put shortly: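 cAMP accumulation in DRD2-HEK293 cells measured by HTRF after 1 h detection; compounds added 10 min before NKH477 (200nM […]) forskolin-analogue stimulation, 30 min at room temperature, with Ro20-1724 present at 0.1 mM final.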

Unmarked numbers belong to inactive results. Records with an inconclusive call do not appear. Activity calls are given as the source filed them. Unless noted, calls come from the whole dose curve.

Muscarinic acetylcholine receptor M1 (Homo sapiens), sequence (P11229 whole entry, looked up): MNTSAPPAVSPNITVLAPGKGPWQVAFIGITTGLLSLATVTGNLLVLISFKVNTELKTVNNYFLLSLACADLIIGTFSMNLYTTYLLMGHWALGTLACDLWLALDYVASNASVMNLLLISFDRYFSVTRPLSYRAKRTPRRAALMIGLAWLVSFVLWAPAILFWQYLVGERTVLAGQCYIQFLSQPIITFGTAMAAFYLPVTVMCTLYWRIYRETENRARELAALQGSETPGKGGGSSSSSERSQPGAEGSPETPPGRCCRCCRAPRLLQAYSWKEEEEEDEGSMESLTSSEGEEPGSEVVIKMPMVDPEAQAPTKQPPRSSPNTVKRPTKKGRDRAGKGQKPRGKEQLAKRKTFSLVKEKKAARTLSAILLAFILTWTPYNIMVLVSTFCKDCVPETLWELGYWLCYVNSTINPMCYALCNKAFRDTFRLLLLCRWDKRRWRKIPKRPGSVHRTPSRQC
KiSS-1 receptor (Homo sapiens), sequence (Q969F8 whole entry, looked up): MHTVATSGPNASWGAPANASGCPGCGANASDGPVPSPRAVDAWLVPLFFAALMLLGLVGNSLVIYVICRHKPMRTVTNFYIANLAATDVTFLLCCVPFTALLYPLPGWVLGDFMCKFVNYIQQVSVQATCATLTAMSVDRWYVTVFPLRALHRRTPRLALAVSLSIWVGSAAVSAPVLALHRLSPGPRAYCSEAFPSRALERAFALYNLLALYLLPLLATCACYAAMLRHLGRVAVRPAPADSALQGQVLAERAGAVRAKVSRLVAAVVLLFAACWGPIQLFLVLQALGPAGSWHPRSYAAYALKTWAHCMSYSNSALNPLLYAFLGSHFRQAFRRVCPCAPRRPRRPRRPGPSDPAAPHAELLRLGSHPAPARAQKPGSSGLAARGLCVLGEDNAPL
D(2) dopamine receptor (Homo sapiens), sequence (P14416 whole entry, looked up): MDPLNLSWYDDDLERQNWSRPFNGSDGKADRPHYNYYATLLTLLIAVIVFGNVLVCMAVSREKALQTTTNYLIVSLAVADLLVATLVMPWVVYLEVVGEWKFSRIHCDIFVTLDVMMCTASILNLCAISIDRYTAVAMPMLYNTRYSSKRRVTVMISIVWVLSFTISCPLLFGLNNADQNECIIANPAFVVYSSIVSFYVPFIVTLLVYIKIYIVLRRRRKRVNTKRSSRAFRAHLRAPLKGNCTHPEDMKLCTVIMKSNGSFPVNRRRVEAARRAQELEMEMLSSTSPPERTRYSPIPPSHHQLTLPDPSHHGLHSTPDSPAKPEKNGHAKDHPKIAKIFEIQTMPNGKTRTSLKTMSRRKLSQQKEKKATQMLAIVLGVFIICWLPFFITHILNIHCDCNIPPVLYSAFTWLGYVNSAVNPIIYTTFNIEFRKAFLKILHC
Beta-2 adrenergic receptor (Homo sapiens), sequence (P07550 whole entry, looked up): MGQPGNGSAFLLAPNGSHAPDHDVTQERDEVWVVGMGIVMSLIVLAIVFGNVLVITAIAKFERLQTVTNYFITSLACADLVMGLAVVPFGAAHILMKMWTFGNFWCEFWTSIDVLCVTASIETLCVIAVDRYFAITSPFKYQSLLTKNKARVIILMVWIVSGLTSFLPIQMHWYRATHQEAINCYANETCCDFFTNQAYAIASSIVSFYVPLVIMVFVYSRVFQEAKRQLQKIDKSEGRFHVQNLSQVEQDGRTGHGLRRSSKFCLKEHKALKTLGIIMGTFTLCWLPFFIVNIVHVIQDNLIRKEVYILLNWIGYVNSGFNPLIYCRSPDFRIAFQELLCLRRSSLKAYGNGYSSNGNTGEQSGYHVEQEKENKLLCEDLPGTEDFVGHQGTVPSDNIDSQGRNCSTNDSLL
Gonadotropin-releasing hormone receptor (Homo sapiens), sequence (P30968 whole entry, looked up): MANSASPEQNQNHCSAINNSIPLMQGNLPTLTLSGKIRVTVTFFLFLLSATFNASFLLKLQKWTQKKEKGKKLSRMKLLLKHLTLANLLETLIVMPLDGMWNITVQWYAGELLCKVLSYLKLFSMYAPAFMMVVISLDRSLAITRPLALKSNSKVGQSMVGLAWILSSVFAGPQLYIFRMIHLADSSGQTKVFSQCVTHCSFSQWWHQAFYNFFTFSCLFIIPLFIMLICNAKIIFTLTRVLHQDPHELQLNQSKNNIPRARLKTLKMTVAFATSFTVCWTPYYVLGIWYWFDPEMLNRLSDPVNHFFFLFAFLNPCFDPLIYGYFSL
5-hydroxytryptamine receptor 2A (Homo sapiens), sequence (P28223 whole entry, looked up): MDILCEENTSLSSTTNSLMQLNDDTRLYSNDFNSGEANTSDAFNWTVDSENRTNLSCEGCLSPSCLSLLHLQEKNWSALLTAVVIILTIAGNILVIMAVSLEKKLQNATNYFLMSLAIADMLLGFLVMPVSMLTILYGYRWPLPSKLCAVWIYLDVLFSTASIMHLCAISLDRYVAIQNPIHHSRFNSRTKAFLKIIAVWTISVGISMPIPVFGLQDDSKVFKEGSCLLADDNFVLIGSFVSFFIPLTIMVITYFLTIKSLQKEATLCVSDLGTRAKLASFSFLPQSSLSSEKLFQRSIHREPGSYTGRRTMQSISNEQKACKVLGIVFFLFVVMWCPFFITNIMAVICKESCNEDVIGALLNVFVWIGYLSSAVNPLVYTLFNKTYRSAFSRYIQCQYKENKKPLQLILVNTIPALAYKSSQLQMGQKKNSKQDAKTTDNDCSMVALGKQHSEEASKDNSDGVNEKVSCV

On to `CC(C)CCCCCCCCCCCCCCC(=O)O`, for which the Potency result in experiment [1], in experiment [2], in [3], in experiment [4], in [5] and in experiment [6] was “inactive” each time. For the same compound, the Potency result in experiment [7], in experiment [8], in experiment [9], in experiment [10], in [11] and in experiment [12] was “inactive” in each case. The Potency result in experiment [13], in experiment [14], in [15], in experiment [16], in experiment [17] and in experiment [18] was “inactive” throughout. Also, the Potency entry in experiment [19] and in [20] was “inactive” each time.
For the compound `CCOc1cc(NC(C)=O)ccc1C(=O)OC`, the Potency result in experiment [1], in experiment [2], in experiment [3], in experiment [4], in [5] and in experiment [6] was “inactive” throughout. Further, the Potency entry in [7], in experiment [8], in experiment [9], in experiment [10], in [11] and in experiment [12] was “inactive” each time. In addition, the Potency result in [13], in experiment [14], in experiment [15], in [16], in experiment [17] and in experiment [18] was “inactive” each time. Also, the Potency entry in experiment [19] and in experiment [20] was “inactive” in each case.
`CC(C)(CC(=O)O)C(=O)O`: the Potency result in [1], in experiment [2], in experiment [3], in experiment [4], in experiment [5] and in experiment [6] was “inactive” in each case. The Potency entry in experiment [7], in [8], in experiment [9], in [10], in experiment [11] and in [12] was “inactive” throughout. The Potency entry in [13], in [14], in experiment [15], in experiment [16], in experiment [17] and in experiment [18] was “inactive” each time. The Potency entry in experiment [19] and in experiment [20] was “inactive” each time.
Take `O=C(O)CNC(=O)c1ccccc1I`: the Potency result in experiment [1], in experiment [2], in experiment [3], in experiment [4], in [5] and in experiment [6] was “inactive” throughout. Besides, the Potency result in [7], in experiment [8], in experiment [9], in [10], in experiment [11] and in experiment [12] was “inactive” each time. The Potency entry in experiment [13], in experiment [14], in experiment [15], in [16], in [17] and in experiment [18] was “inactive” throughout. The Potency entry in [19] and in [20] was “inactive” in each case.
Regarding `C=CCCCCCCCCO`, the Potency entry in [1], in experiment [2], in [3], in experiment [4], in experiment [5] and in experiment [6] was “inactive” in each case. Besides, the Potency result in experiment [7], in [8], in [9], in experiment [10], in [11] and in [12] was “inactive” each time. The Potency result in [13], in [14], in [15], in [16], in experiment [17] and in experiment [18] was “inactive” in each case. Further, the Potency result in [19] and in [20] was “inactive” in each case.
As to `NCc1cccc(CN)c1`, the Potency entry in experiment [1], in [2], in [3], in [4], in experiment [5] and in [6] was “inactive” each time. The Potency result in experiment [7], in [8], in experiment [9], in experiment [10], in experiment [11] and in experiment [12] was “inactive” in each case. For the same compound, the Potency entry in experiment [13], in experiment [15], in experiment [16], in experiment [17], in experiment [18] and in experiment [19] was “inactive” throughout. The Potency entry in experiment [20] is “inactive”. The Potency in experiment [14] is 42.1 µM (active).
For the compound `CCC(C)SSC(C)CC` (stereo not given), the Potency result in experiment [1], in experiment [2], in [3], in experiment [4], in experiment [5] and in experiment [6] was “inactive” throughout. The Potency result in experiment [7], in experiment [8], in experiment [9], in [10], in experiment [11] and in [12] was “inactive” throughout. Moreover, the Potency entry in experiment [13], in experiment [14], in experiment [15], in [16], in experiment [17] and in experiment [18] was “inactive” each time. The Potency entry in experiment [19] and in [20] was “inactive” in each case.

Values taken from PubChem BioAssay (Tox21).
